# Among all 1,200 compounds or so, about 870 (72%) were called active. Roughly 3% stayed inconclusive and do not appear here. So high a share suggests a set chosen from earlier hits. Only a sample is shown. Results with a measured potency or affinity are listed apart. A number with no mark means an inactive call.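 The calls were made as follows: active = every test run fits a falling curve whose half-maximal concentration is at most twice the top valid dose; inconclusive = runs disagree, or flat 30 to 70% inhibition, or poor fit; inactive = every run inactive: flat, rising or weaker potency.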
# Assay: blockers of HIV-1 ZM109 envelope-driven cell-cell fusion – HeLa effector, CEM target cells, luciferase, cherry-pick, dose response (AID 652058);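 also: 0% = neutral control wells and -100% = maraviroc 300 nM wells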
# Settings: HeLa Env/CEM cell fusion, 16-24 h; series mostly up to 35 µM; activity change, negative = inhibition: at the top concentration
row,Compound,"activity change, negative = inhibition"
1,Cc1[nH]c2ccccc2c1/C=N\NC(=O)c1ccccc1Cl,39.8%
2,O=C(NCc1cccc(F)c1)[C@@H]1[C@@H](CO)[C@@H]2Cn3c(ccc(-c4cccnc4)c3=O)[C@H]1N2CC1CC1,-17.1%
3,COc1ccc(CCNC(=O)C2CCCN(Cc3nc(-c4cccc(Cl)c4)oc3C)C2)cc1OC (stereo unspecified),-35.4%
4,CCCNC(=O)N1[C@H](C#N)[C@H](c2ccc(-c3cccc(OC)c3)cc2)[C@@H]1CO,127%
5,N#C[C@@H]1[C@H](c2ccc(-c3ccccc3F)cc2)[C@@H](CO)N1C(=O)Cc1ccccc1,-31.2%
6,S=c1nc[nH]c2c1[nH]c1ccc(Cl)cc12,77%
7,Cc1cc(C(=O)CN2C(=O)c3ccccc3S2(=O)=O)c(C)n1C(C)C,-55.3%
8,Cc1onc(-c2ccccc2)c1C(=O)Nc1ccc(Br)cc1Cl,-20.5%
9,Cc1onc(-c2ccccc2)c1C(=O)NC(=S)NNC(=O)c1ccc(O)cc1,41%
10,CO[C@H]1CN(C)C(=O)c2cc(NC(=O)C3CCOCC3)ccc2OC[C@H](C)N(Cc2nccs2)C[C@H]1C,-16.3%
11,CO[C@@H]1CN(C)C(=O)c2ccc(NS(C)(=O)=O)cc2OC[C@@H](C)N(C(=O)C2CCCCC2)C[C@H]1C,135%
12,CCCC(=O)Nc1ccc2c(c1)OC[C@@H](C)N(C(=O)CN(C)C)C[C@H](C)[C@@H](OC)CN(C)C2=O,-17.8%
13,CCS(=O)(=O)Nc1ccc2c(c1)C(=O)N(C)C[C@H](OC)[C@@H](C)CN(C(=O)C1CCC1)[C@H](C)CO2,101%
14,CO[C@@H]1CN(C)C(=O)c2cc(NS(=O)(=O)c3ccc(C)cc3)ccc2OC[C@H](C)N(C(=O)NC(C)C)C[C@@H]1C,59.6%
15,COc1ccc(S(=O)(=O)NC[C@@H]2CC[C@H]3[C@H](CN3Cc3cc(F)ccc3F)O2)cc1,19.1%
16,CCCC(=O)Nc1ccc2c(c1)C(=O)N(C)C[C@@H](OC)[C@@H](C)CN(Cc1nccs1)[C@@H](C)CO2,1.12%
17,CCC(=O)Nc1ccc2c(c1)C(=O)N(C)C[C@@H](OC)[C@H](C)CN(C(=O)CC)[C@@H](C)CO2,55.8%
18,Clc1ccc2c(c1)C1=C(C(c3ccncc3)O2)C(c2ccc(Br)cc2)n2ncnc2N1 (stereo unspecified),36.6%
19,COc1ccc(CC(=O)Nc2cccc(S(=O)(=O)N3CCCCCC3)c2)cc1OC,-2.63% [at 16 µM]
20,CC1CCCC(C)N1CCCNC(=O)c1nn(C)c2c1CSc1ccccc1-2 (stereo unspecified),20.6%
21,CN1C(=O)C2(c3ccccc31)N(C)CC(c1ccccc1)C21SC(=S)N(Cc2ccco2)C1=O (stereo unspecified),6.82%
22,O=C(Nc1ccc(S(=O)(=O)N2CCCC2)cc1)c1ccc(CN2CCOCC2)cc1,-10.5%
23,CCN(CC)c1ccc(/C=N/N2C(C)CCCC2C)c(O)c1 (stereo unspecified),35.2%

row,Compound,"activity change, negative = inhibition"
1,Nc1nonc1C(=O)NCCNCc1cc(Br)ccc1OCc1ccccc1F,-2.3%
2,Cn1c(SCc2nc(-c3ccc(Cl)cc3)no2)nnc1-c1cccs1,-18.2%
3,Cc1ccc(COC(=O)c2cc(S(=O)(=O)N3CCCCC3)ccc2N2CCOCC2)cc1,47%
4,O=C(COC(=O)c1cc(S(=O)(=O)N2CCOCC2)ccc1O)NCc1ccc2c(c1)OCO2,2.67%
5,CCNC1CCC(Nc2ccnc3cc(Cl)ccc23)CC1 (stereo unspecified),-13.6%
6,CCC(C)NS(=O)(=O)c1ccc(S(=O)(=O)N2CCCC3(CCCCC3)C2)cc1 (stereo unspecified),-47.6%
7,CC(=O)Nc1ccc(NC(=O)CN(c2ccc(C34CC5CC(CC(C5)C3)C4)cc2)S(C)(=O)=O)cc1,197%
8,CC(CCc1ccco1)NC(=O)CCc1nnc2ccc(NCc3ccccc3Cl)nn12 (stereo unspecified),147%
9,CCOc1ccccc1CNc1ncnc2ccc(-c3c(C)noc3C)cc12,-26.9%
10,OCC[C@@H]1C[C@@H](O)[C@H](O)[C@]2(OCc3ccccc32)O1,-30.9%
11,Cc1ccc2c(c1)c1c3n2CCN(CCC#N)C3CCC1 (stereo unspecified),72.5%
12,COc1ccccc1S(=O)(=O)n1cc(Cc2ccccc2)c(N)n1,2.38%
13,COc1ccc(C(O)c2nc3ccccc3n2C)cc1OC (stereo unspecified),-23.7%
14,CCCCCn1c(C(C)NC(=O)CCC)nc2ccccc21 (stereo unspecified),-31%
15,C=CCNc1nc2c(c(=O)n(C)c(=O)n2C)n1CCCCCC,155%
16,CCc1nc2ccccc2c(C(=O)OCC(=O)Nc2cccc(S(=O)(=O)N3CCOCC3)c2)c1C,168%
17,COc1ccc(/C(C)=N/NC(=O)c2cccc(S(=O)(=O)N3CCCC3)c2)c(O)c1,-36.4% [at 16 µM]
18,Cc1cc2c3c(c1)C1(SCC(=O)N1c1ccc(F)cc1)C(=O)N3C(C)(C)CC2C (stereo unspecified),-68.3% [at 15 µM]
19,Nc1cc2c(cc1Br)[nH]c(=O)c1ccccc12,-25.2%
20,CCc1nnc(NC(=O)[C@@H](NC(=O)c2cccc(S(=O)(=O)N(CC)CC)c2)C(C)C)s1,39.5%
21,COc1ccc(N2CCN(C(=O)C3CCC(Cn4c(=S)[nH]c5ccccc5c4=O)CC3)CC2)cc1 (stereo unspecified),-44.6%
22,Fc1ccc(-n2nnnc2-c2cnc(-c3cccs3)nc2C(F)(F)F)cc1,91% [at 16 µM]
23,O=C(N/N=C/c1ccc(-n2ccnc2)cc1)c1cccs1,73.5%
